# CHO-K1 Ca PAM = counter-screen for M1 PAMs: effect in parental CHO-K1 cells; activation, % at 3 µM; hit rate 0.02% among 360,000; AID 602247; ATP EC20, Fluo-8 calcium fluorescence; 0% at ATP EC20, 100% at ATP max;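 active = activation above the run cutoff, the mean activation of all test compounds plus 3 SD, cut at about 40% in these data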;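 also: peak over basal fluorescence ratio in a 140 s read after ATP addition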
# M1 antag = blocks human M1 muscarinic receptor; P11229; CHO-K1 hM1, Fluo-8 calcium fluorescence, ACh EC80 antagonist; inhibition, % at 3 µM; hit rate 1.3% among 360,000; AID 588852;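 active = percent inhibition above its own plate's cutoff, namely the mean of that plate's compound wells plus 3 SD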;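 also: peak over basal fluorescence ratio during 140 s after agonist addition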
# Target sequence (P11229 whole entry, looked up): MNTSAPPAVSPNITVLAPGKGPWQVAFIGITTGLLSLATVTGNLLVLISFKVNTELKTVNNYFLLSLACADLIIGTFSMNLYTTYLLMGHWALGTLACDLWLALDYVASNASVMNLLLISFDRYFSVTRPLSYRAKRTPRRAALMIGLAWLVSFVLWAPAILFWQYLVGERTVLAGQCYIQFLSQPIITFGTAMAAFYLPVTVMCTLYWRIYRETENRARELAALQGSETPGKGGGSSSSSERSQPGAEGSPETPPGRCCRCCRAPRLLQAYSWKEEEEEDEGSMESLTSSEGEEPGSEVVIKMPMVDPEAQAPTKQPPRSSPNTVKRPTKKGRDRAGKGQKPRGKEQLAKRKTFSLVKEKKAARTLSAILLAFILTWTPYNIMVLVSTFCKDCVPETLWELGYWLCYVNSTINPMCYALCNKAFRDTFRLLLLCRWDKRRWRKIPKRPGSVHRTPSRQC
# M1 ag parental = counter-screen for M1 agonists: effect in parental CHO-K1 cells. Fluo-8 calcium fluorescence; scaled to maximal ATP response, vehicle zero. activation, % at 3 µM. hit rate 0.48% among 360,000; in the data active = activation above about 15%;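 also: untransfected CHO-K1 host cells lacking M1 receptor as counterscreen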
# M1 ag = human M1 muscarinic receptor agonism; AID 588814; P11229; activation, % at 3 µM; hit rate 0.33% among 360,000; CHO-K1 hM1, Fluo-8 calcium fluorescence, agonist mode; 0% DMSO, 100% acetylcholine EC100;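 active = activation above the run's mean compound activation plus 3 SD, cut at about 16% in these data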;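 also: peak over basal fluorescence ratio within a 140 s kinetic read after compound addition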
# M1 PAM = potentiates human M1 receptor response to acetylcholine; CHO-K1 hM1, Fluo-8 calcium fluorescence, ACh EC20; 0% = ACh EC20, 100% = maximal ACh; activation, % at 3 µM; hit rate 0.088% among 360,000; AID 588819; in the data active = activation above about 19%, passing the limit was not always enough
# CHO-K1 Ca antag = nonselective inhibitor or artifact in parental CHO-K1 cells. hit rate 0.6% among 360,000. ATP-induced calcium, Fluo-8 fluorescence. inhibition, % at 3 µM;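 active = inhibition above a per-plate cutoff, the plate's mean sample inhibition plus 3 SD, cut at about 24% in these data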
# A number is an active result; 0 = inactive. The list is not random: actives were taken first. Their share in the collection is about 2.4%.
SMILES,CHO-K1 Ca PAM,M1 antag,M1 ag parental,M1 ag,M1 PAM,CHO-K1 Ca antag
C=C1C(C)C2C(Cc3ccccc3)NC(=O)C23OC(=O)/C=C/C(O)CCCC(C)C/C=C/C3C1O (stereo not given),0,0,0,0,0,0
C[N+](C)(C)c1ccccc1,0,0,0,39,0,0
O=C(c1ccc(Cl)cc1)C1CCCN(Cc2ccc3nonc3c2)C1 (stereo not given),0,43,0,0,0,0
CC1OC(C[N+](C)(C)C)CC1O (stereo not given),0,88,0,114,0,0
CC(C)c1ccc(N2C(=O)NC(=O)/C(=C\c3cnc(-c4ccccc4)nc3)C2=O)cc1,0,0,0,0,26,0
O=C(c1ccc(Cl)cc1)C1CCCN(Cc2cccc3ncccc23)C1 (stereo not given),0,51,0,0,0,0
COc1ccc(C(=O)C2CCCN(Cc3ccon3)C2)cc1OC (stereo not given),0,0,0,0,0,0
COc1cccc(C(=O)C2CCCN(Cc3ccc4nsnc4c3)C2)c1 (stereo not given),0,34,0,0,0,0
O=C(OC1CCN(CCCl)CC1)C(c1ccccc1)c1ccccc1,0,0,0,0,0,0
CC[n+]1c(/C=C/N(C)c2ccccc2)sc2ccc(Cl)cc21,0,64,0,0,0,0
CC1CCCC(NC(=O)COC(=O)c2cn(C)c3ccccc23)C1C (stereo not given),0,0,0,0,0,0
Cc1cc(C=C(C#N)C#N)ccc1N1CCCC1,0,0,16,0,0,0
COc1cccc(C(=O)C2CCCN(Cc3cccc(C)n3)C2)c1 (stereo not given),0,27,0,0,0,0
CC1NC(=O)NC(=O)C1Br (stereo not given),0,0,0,0,0,0
O=C(c1ccc2c(c1)OCO2)C1CCCN(CC2CCCCC2)C1 (stereo not given),0,42,0,0,0,0
O=C(NC1CCCCC1)Oc1cc2oc(=O)sc2cc1Cl,0,0,0,0,0,0
Cc1cc(=O)oc2c(C)c(OCC(=O)N3CCN(Cc4ccccc4)CC3)ccc12,0,0,0,0,0,0
COc1cccc(C(=O)C2CCCN(Cc3ccc(F)cc3)C2)c1 (stereo not given),0,0,0,0,0,0
COC(=O)C1=C(c2cccc(Cl)c2)C[C@@H]2CC[C@H]1N2C(=O)N1CCCC1,0,0,0,0,0,0
CCC1CN1P1(=O)OCC(C)([N+](=O)[O-])CO1 (stereo not given),0,0,0,0,0,0
O=C(c1ccc2c(c1)OCO2)C1CCCN(Cc2c(F)cccc2Cl)C1 (stereo not given),0,92,0,0,0,0
Cc1ccc(N2C(=O)NC(=O)/C(=C/c3cnc(-c4ccccc4)nc3)C2=O)cc1C,0,0,0,0,0,0
CCCC(C)CC1(CCO)C(=O)NC(=S)NC1=O (stereo not given),0,0,0,0,0,0
CCN(CC)CCC(=O)O[C@H]1CC[C@]2(C)C3CC[C@@]4(C)C(CC[C@]4(C)O)C3CC[C@H]2C1 (stereo not given in full),0,50,0,0,0,0
C[C@H]1OC[C@@H](C[N+](C)(C)C)O1,0,83,0,121,0,0
SMILES,CHO-K1 Ca PAM,M1 antag,M1 ag parental,M1 ag,M1 PAM,CHO-K1 Ca antag
C[N+](C)(C)CC#CCOC(=O)Nc1cccc(Cl)c1,0,88,0,91,0,0
COc1c(C)cc(C(=O)C2CCCN(C3CCOCC3)C2)cc1C (stereo not given),0,55,0,0,0,0
Cc1cccc(CN2CCCC(C(=O)c3cccc(OC(C)C)c3)C2)n1 (stereo not given),0,0,0,0,0,0
N#CC(C#N)=Cc1ccc(N2CCOCC2)cc1,0,0,0,0,0,0
COc1ccc(CN2CCCC(C(=O)c3ccc(Cl)cc3)C2)c(O)c1 (stereo not given),0,0,0,0,0,0
CN1C(=O)NC(=O)C2(CCCC2)C1=O,0,0,0,0,0,0
CCS(=O)(=O)NCc1nnc2n1-c1ccc(Br)cc1C(c1ccccc1Cl)=NC2,0,0,0,0,0,0
COC(=O)C1=C(c2ccc(-c3ccccc3)c(F)c2)C[C@@H]2CC[C@H]1N2C(=O)NCc1cccc2ccccc12,0,0,0,0,0,0
CC1CN(C(=O)CCC(=O)N2CCC3(CC2)OCCO3)c2cc(Cl)ccc2O1 (stereo not given),0,0,0,0,0,0
COC(=O)C1=C(c2ccc(F)cc2OCc2ccccc2)C[C@@H]2CC[C@H]1N2C(=O)N1CCCC1,0,0,0,0,0,0
C[N+]1(C)[C@@H]2CC[C@H]1CC(OC(=O)C(c1ccccc1)c1ccccc1)C2 (stereo not given in full),0,101,0,0,0,0
O=C(c1cc(F)ccc1F)C1CCCN(Cc2cccc(Cl)c2)C1 (stereo not given),0,0,0,0,0,0
CC(=O)c1cn(Cc2ccccc2C#N)c2ccccc12,0,0,17,0,0,28
O=c1c2ccccc2nc(-c2ccccc2Cl)n1-c1cccc(O)c1,0,0,0,0,0,0
CN1[C@H]2CC[C@@H]1C(C(=O)N1CCOCC1)=C(O)C2,0,0,0,0,0,0
CN(C)c1ccc(/C=C/C=C/c2sc3ccccc3[n+]2C)cc1,0,0,0,0,0,0
CC[n+]1c(/C=C/C=C/c2ccc(N(C)C)cc2)sc2ccccc21,0,69,0,0,0,34
O=[N+]([O-])/C=C1/NCCN1Cc1ccc(Cl)nc1,0,0,0,0,0,26
N=C1c2ccccc2CN1NC(=O)c1ccco1,0,0,0,0,0,0
O=C(c1ccc(C(F)(F)F)cc1)C1CCCN(Cc2ccncc2)C1 (stereo not given),0,0,0,0,0,0
C[C@@H]1CN([C@H](C)CO)C(=O)CCCn2nncc2CO[C@@H]1CN(C)C(=O)Oc1ccccc1,0,0,0,0,0,0
Cn1c(O)c(C(=Nc2ccc(F)cc2)c2ccccc2Cl)c(=O)n(C)c1=O,0,0,0,0,0,0
CC(NC(=O)N1CC1(C)C)c1ccccc1 (stereo not given),0,0,0,0,0,0
O=C(Nc1cccc(Cl)c1)N1C[C@H]2C[C@@H](C1)c1cccc(=O)n1C2,0,0,0,0,0,0
O=C(c1cc(F)ccc1F)C1CCCN(CCCc2ccccc2)C1 (stereo not given),0,36,0,0,0,0
O=[N+]([O-])/C(Cl)=C1\NCCN1Cc1ccc(Cl)nc1,0,0,0,0,0,0
Cc1cccc(CN2CCCC(C(=O)c3ccc4c(c3)OCO4)C2)n1 (stereo not given),0,33,0,0,0,0
